The term inhibition denotes the drop in the measured response relative to a control, in per cent.

Out of some 340,000 compounds screened, about 2,100 (0.62%) were called active. Only a sample is shown. Measured potencies and affinities stand elsewhere. A number with no mark means an inactive call.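 The calls were made as follows: active = first-screen hits whose inhibition reached a set limit at any dose in the follow-up dose series; inconclusive = inhibition above the set first-screen limit but never retested; inactive = the rest.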

Chain of Rac GTPase-activating protein 1 (Homo sapiens) (Q9H0H5 whole entry, looked up): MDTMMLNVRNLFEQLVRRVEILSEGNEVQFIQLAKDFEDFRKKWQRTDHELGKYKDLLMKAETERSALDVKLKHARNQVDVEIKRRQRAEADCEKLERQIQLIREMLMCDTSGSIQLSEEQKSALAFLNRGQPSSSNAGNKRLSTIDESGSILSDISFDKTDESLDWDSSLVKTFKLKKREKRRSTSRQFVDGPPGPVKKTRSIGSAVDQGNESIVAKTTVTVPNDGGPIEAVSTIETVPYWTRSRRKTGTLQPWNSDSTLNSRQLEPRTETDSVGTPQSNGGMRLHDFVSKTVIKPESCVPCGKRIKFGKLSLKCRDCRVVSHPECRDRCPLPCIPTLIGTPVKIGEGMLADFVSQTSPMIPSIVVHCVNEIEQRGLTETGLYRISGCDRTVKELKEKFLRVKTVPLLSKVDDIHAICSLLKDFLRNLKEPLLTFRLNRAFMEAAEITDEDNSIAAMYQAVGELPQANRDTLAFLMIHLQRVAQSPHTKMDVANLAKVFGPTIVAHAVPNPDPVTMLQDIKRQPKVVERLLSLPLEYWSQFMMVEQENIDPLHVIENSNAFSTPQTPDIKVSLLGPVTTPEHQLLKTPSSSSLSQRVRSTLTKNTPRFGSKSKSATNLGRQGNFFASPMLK

This assay addresses Rac GTPase-activating protein 1 (Homo sapiens) (UniProt Q9H0H5). Description: MgcRacGAP GTPase-activating activity inhibitors, confirmation, biochemical, ADP Hunter fluorescence, primary and confirmatory (AID 624330).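 Also: fluorescence reports GDP produced by GAP-driven GTP hydrolysis.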 Conditions: MgcRacGAP-stimulated Rac1 GTP hydrolysis, at 30 µM, active compounds read high, GST-tagged Rac1 F28L mutant substrate.
`COC(C[C@@H]1O[C@@H]1C(=O)COCc1ccccc1)OC`: the inhibition is 2.07%.
In the case of `O=C(NCCCn1ccnc1)c1cccc(S(=O)(=O)Nc2ccc(Br)cc2)c1` it was -2.05%.
In the case of `Cn1c(=O)c2c(nc(Br)n2CCCc2ccccc2)n(C)c1=O` it was 8.11%; in that of `CNc1nc2c(c(=O)n(C)c(=O)n2C)n1CCCc1ccccc1`, 10.2%.
Consider `CSc1nc2c(c(=O)[nH]c(=O)n2C)n1Cc1ccccc1`, for which the inhibition was 2.19%.
In the case of `CNc1nc2c(c(=O)[nH]c(=O)n2C)n1CCCc1ccccc1` it was 16.1%; in that of `Cn1c(=O)[nH]c(=O)c2c1nc(N)n2Cc1ccccc1`, 5.45%.
The result for `CSc1nc2c(c(=O)[nH]c(=O)n2C)n1CCCc1ccccc1` reads 5.17%.
The result for `COc1ccc(CCn2c(O)cc3nn(-c4nc5ccccc5s4)c(=O)c-3c2C)cc1` reads 20.6%.
With `Cc1ccc(C)c(S(=O)(=O)NCC(=O)NCc2ccco2)c1`, the inhibition is 1.96%.
In the case of `CC(C)Oc1ccc(C2NC(=O)c3ccccc3O2)cc1` (stereo not drawn) it was 4.5%.
In the case of `CC1CCCN(C(=O)C(=O)Nc2ccc3nc4n(c(=O)c3c2)CCCCC4)C1` (stereo not drawn) it was 7.24%.
The result for `Cc1noc(NC(=O)c2cccc(Cl)c2Cl)c1C#N` reads 6.81%.
With `N#Cc1cccc(NC(=O)CSc2sc3c(O)cc(=O)[nH]c3c2C#N)c1`, the inhibition was 18.4%.
Regarding `NS(=O)(=O)c1ccc(NC(=O)CN2C(=O)CCC2=O)cc1`, the inhibition was 6.61%.
As for `CC1CN(C(=O)N2c3ccccc3Sc3ccccc32)C(C)CC1=O` (stereo not drawn), the inhibition was 5.35%.
The result for `O=C(CSc1ccccc1)NCC(c1ccco1)N1CCCCC1` (stereo not drawn) reads 3.84%; that for `CN1OC[C@@H]2CN[C@H](c3ccc(-c4cccc(F)c4)cc3)C[C@@H]21`, 15.6%; that for `Cc1nn2cc(-c3ccc(-c4ccccc4)cc3)nc2s1`, 11.1%.
In the case of `Cc1nn2cc(-c3ccc(Cl)cc3)nc2s1` it was -6.27%; in that of `CC(C)C(=O)N1CCN(c2ccc(NC(=O)c3ccc4c(c3)OCCO4)cc2)CC1`, 5.03%; in that of `Cc1nn(-c2ccccc2)c(C)c1/C=N/O`, 12.2%.
The result for `Cc1nn(-c2ccccc2)c(Cl)c1/C=N/O` reads 9.11%; that for `Cc1ccc2nc(C)c(C(=O)N/N=C/c3ccco3)cc2c1`, 3.04%; that for `CCN(C[C@H]1N[C@@](C)(C(=O)OC)[C@H]2C(=O)N(C)C(=O)[C@@H]12)C(=O)c1ccccc1`, 6.04%.
As for `CC(=O)N(C1=C(N)C(=O)c2ccccc2C1=O)c1ccccc1`, the inhibition was 9.97%.
The result for `CC(=O)N(C1=C(N2CCOCC2)C(=O)c2ccccc2C1=O)c1ccc(C(=O)O)cc1` reads -12.8%; that for `CSc1ccc(NC(=O)CSc2nc3[nH]c(=O)cc(O)c3s2)cc1`, 11.1%.
Turning to `N[C@@H](Cc1ccc(O)c(O)c1)C(=O)O`, the inhibition was 6.56%.
In the case of `COC(=O)[C@@H](N)Cc1ccc(O)c(O)c1` it was -7.99%.
Consider `COc1ccc(N2CC(C(=O)Nc3ccc(N4CCOCC4)cc3)CC2=O)cc1` (stereo not drawn), for which the inhibition is 6.69%.
In the case of `CCOc1cc(C(c2c(C)[nH][nH]c2=O)c2c(C)[nH][nH]c2=O)ccc1OCc1ccc([N+](=O)[O-])cc1` it was -0.47%; in that of `Cc1ccccc1N(C(=O)c1csnn1)C(C(=O)NC1CCCCC1)c1ccncc1` (stereo not drawn), -1.41%.
In the case of `Cc1cc2nc(-c3ccccc3)cc(=O)n2[nH]1` it was 14.4%; in that of `Cc1nc2nc(-c3ccccc3)cc(=O)n2[nH]1`, 4.54%; in that of `CC(C)C(=O)Nc1nnc(NC(=S)Nc2ccccc2)s1`, 1%.
In the case of `COc1cccc2[nH]c3c(Cl)ncnc3c12` it was 5.53%; in that of `COc1ccccc1Nc1ncnc2nc[nH]c12`, 6.06%; in that of `CCOCCn1c(SC(C)C(C)=O)nc2c1c(=O)[nH]c(=O)n2C` (stereo not drawn), 5.63%.
Consider `CCOC(=O)c1c(C)oc2c(CN3CCN(C)CC3)c(Br)c(OC)c(O)c12`, for which the inhibition is 14.1%.
The result for `COc1ccccc1N=Nc1c(C)n[nH]c1C` reads 7.74%; that for `COc1ccccc1N=Nc1c(C)noc1C`, 2.76%; that for `COCCN(C(=O)CSc1nc2ccc(Cl)cc2[nH]1)c1c(N)n(Cc2ccccc2)c(=O)[nH]c1=O`, 10.9%.
In the case of `Cn1ncc(Cl)c1C(=O)N1CCN(c2cccc(Cl)c2)CC1` it was 7.96%; in that of `CCN(c1ccccc1)S(=O)(=O)c1ccc(Cl)c(NC(=O)CN2CCCCCC2)c1`, 29.2%; in that of `CCN(c1ccccc1)S(=O)(=O)c1ccc(Cl)c(NC(=O)CN2CCN(C)CC2)c1`, -0.66%.
With `CCCCSCCCNC(=O)c1ccc(CS(=O)(=O)c2ccccc2OC)o1`, the inhibition was 5.81%.
The result for `CC(C)Cn1c(-c2ccc(F)cc2)n[nH]c1=S` reads 14.4%.
In the case of `CC(C)Cn1c(-c2ccco2)n[nH]c1=S` it was 26.8%; in that of `CCOC(=O)C1=C(c2ccccc2)Nc2ncnn2C1c1ccc(O)cc1` (stereo not drawn), 5.08%.
In the case of `COc1ccc(N2C(=O)CSC2c2ccncc2)cc1` (stereo not drawn) it was 8.8%; in that of `COc1ccc(C2CC(c3ccncc3)=NN2c2ccc(S(N)(=O)=O)cc2)cc1` (stereo not drawn), 9.08%; in that of `Cc1ccnc(NC(=O)c2cccc(NC(=O)c3ccccc3C)c2)c1`, 11.1%.
As to `O=C(CN1CCOCC1)N/N=C/c1ccc(-c2cccc(Cl)c2Cl)o1`, the inhibition is 7.09%.
In the case of `Clc1cccc(-c2ccc(C=Nc3ccc(N4CCOCC4)cc3)o2)c1` it was 23.7%.
Regarding `Clc1ccc(-c2ccc(C=Nc3ccc(N4CCOCC4)cc3)o2)cc1`, the inhibition is 25.6%.
The result for `Clc1ccc(-c2ccc(C=Nc3ccc(N4CCOCC4)cc3)o2)c(Cl)c1` reads 9.07%.
In the case of `Cc1c(C)c2cccnc2c2ncccc12` it was 8.09%; in that of `O=C1CCCc2oc3ccc(NS(=O)(=O)c4cccc5cccnc45)cc3c21`, -1.33%.
The result for `COc1ccc(Br)cc1S(=O)(=O)n1nc(C)cc1C` reads -4.17%; that for `CCN(CC(=O)NCCCn1ccnc1)S(=O)(=O)c1ccc(C)cc1`, -8.53%; that for `O=C(c1cccn2c(=O)c3cc(Cl)ccc3nc12)N1CCN(Cc2ccc3c(c2)OCO3)CC1`, 9.42%.
As for `Cc1cc(C)c(C#N)c(Sc2ccc(N)cc2)n1`, the inhibition is 8.38%.
For the molecule `COc1ccccc1CN1CC(C(=O)NCc2cnn(C)c2)CCC1=O` (stereo not drawn), the inhibition is 5.74%.
In the case of `COc1cc(CNCc2ccco2)cc(OC)c1O` it was 6.83%; in that of `COc1cccc(CNCc2cccc(OC)c2O)c1O`, -13.3%.
For `CCOC(=O)c1ccccc1NC(=O)COC(=O)c1ccc(OCC(=O)N2CCOCC2)c(OCC)c1`, the inhibition is 4.78%.
In the case of `Cc1ccc(N(CC(=O)N2CCc3ccccc32)S(=O)(=O)c2cccs2)cc1` it was 1.58%.
The result for `COc1ccccc1OCC#CCSc1ncccn1` reads 7.44%; that for `CCN1CCN(CC#CCOc2ccccc2OC)CC1`, 29.8%; that for `COc1ccccc1OCC#CCNC1CCCCC1C` (stereo not drawn), 22.6%.
In the case of `COc1ccc(OCC#CCn2ccnc2)cc1` it was -14.9%.
For `CC1CC(C)CN(S(=O)(=O)c2ccc(C(=O)Nc3sccc3C(N)=O)cc2)C1` (stereo not drawn), the inhibition is 3.38%.
The result for `O=C(Cn1c(=O)cnc2ccccc21)Nc1cc(Cl)ccc1N1CCOCC1` reads -4.21%; that for `CCN(CC(=O)Nc1ccc(OC)cc1)CC(=O)Nc1sc2c(c1C(=O)OC)CCCC2`, 3.58%; that for `CCCC(=O)NC1=C(Cl)C(=O)c2ccccc2C1=O`, 24.7%.
In the case of `CCC(=O)Nc1c(C)cc(C)cc1Cl` it was 12.3%.
The result for `Cc1cccc(NC(=O)CN2CCN(C(=O)CN3C(=O)NC4(CCCCC4C)C3=O)CC2)c1C` (stereo not drawn) reads 7.46%; that for `CCN(CC)c1ccc(/C=N/NC(=O)Cc2cccs2)c(O)c1`, -34.9%; that for `CCN(CC)c1ccc(/C=N/NC(=O)c2ccco2)c(O)c1`, 9.97%.
As to `CCN(CC)c1ccc(/C=N/Nc2nc(C)cc(=O)[nH]2)c(O)c1`, the inhibition was 22.4%.
The result for `CCN(CC)c1ccc(/C=N/Nc2ccccc2)c(O)c1` reads 5.91%; that for `CCOC(=O)N/N=C/c1ccc(F)cc1F`, 3.61%; that for `CCN(CC)c1ccc(/C=N/NC(=O)c2ccoc2C)c(O)c1`, 2.9%.
In the case of `CCN(CC)c1ccc(/C=N/NC(=S)NCc2ccccc2)c(O)c1` it was 12.5%.
Take `CCN(CC)c1ccc(/C=N/Nc2ccc(C)cc2)c(O)c1`: the inhibition was 11.6%.
Consider `CCOc1ccc(N(CC(=O)Nc2cc(Cl)ccc2C)S(C)(=O)=O)cc1`, for which the inhibition is -0.16%.
In the case of `CCOc1ccc(CC(=NCCO)C2=C(O)CC(C)(C)CC2=O)cc1OCC`, the inhibition is 2.19%.
The result for `Cn1c(=O)oc2cc(S(=O)(=O)NCCN3CCc4ccccc4C3)ccc21` reads -3.64%; that for `CCN(CC)C(=O)CN1C(=O)C(=O)c2ccccc21`, 6.56%.
In the case of `Nc1ccn(CCCN2CCN(Cc3cccc4ccccc34)CC2)c(=O)n1` it was 19.7%; in that of `Cc1ccccc1N1CCN(C(=O)NCc2cccc(Cl)c2)CC1`, 2.37%.
The result for `Cc1ccc(S(=O)(=O)N2CCC(C(=O)NC3CCCCC3C)CC2)cc1` (stereo not drawn) reads 17.3%; that for `O=C(c1ccc(Cn2c(=O)[nH]c3ccccc3c2=O)cc1)N1CCN(c2ccccc2)CC1`, -4.78%.
On to `CCOC(=O)CCNCC1COc2ccccc2O1` (stereo not drawn), for which the inhibition is 0.26%.
In the case of `CC(NC(=O)CCC(=O)NC(C)C1COc2ccccc2O1)C1COc2ccccc2O1` (stereo not drawn) it was 6.94%; in that of `COc1ccc2nc(NC(=O)CN(C)S(=O)(=O)c3cccs3)sc2c1`, 2.51%; in that of `Cc1c(C(=O)NC2CC(=O)N(c3ccc4c(c3)OCCO4)C2)cccc1[N+](=O)[O-]` (stereo not drawn), 10.5%.
